Rows were chosen to be rich in hits. Some 1.7% of all compounds tested hit in one or more screens of this group.
Fam108B counter: counter-screen for RBBP9 inhibitors: inhibitors of mouse Fam108B; recombinant Fam108B, FP-Rh probe fluorescence polarization; inhibition, % at 9.51 µM; actives 0.33% (n = 300,000); AID 1947;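 active means inhibition above the screen mean inhibition plus 3 SD, computed separately per campaign, cut at about 18% in these data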;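 further: inhibitors lower polarization as less probe binds the enzyme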
LYPLA2 counter: LYPLA2 (human) inhibition in PME1 counter-screen; recombinant LYPLA2, FP-Rh probe fluorescence polarization; inhibition, % at 5.9 µM; actives 0.38% (n = 320,000); AID 2177;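 active means inhibition above the screen-wide mean plus 3 SD, limit set per campaign, cut at about 26% in these data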
Target sequence (O95372 whole entry, looked up): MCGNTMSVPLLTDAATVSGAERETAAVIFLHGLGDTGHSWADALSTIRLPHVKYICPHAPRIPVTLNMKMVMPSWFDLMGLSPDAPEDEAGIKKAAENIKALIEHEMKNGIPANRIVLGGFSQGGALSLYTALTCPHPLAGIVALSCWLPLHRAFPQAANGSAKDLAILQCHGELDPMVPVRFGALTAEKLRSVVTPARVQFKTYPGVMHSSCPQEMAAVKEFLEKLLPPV
LYPLA1 counter: LYPLA1 (human) inhibition in PME1 counter-screen; recombinant LYPLA1, FP-Rh probe fluorescence polarization; AID 2174; inhibition, % at 5.9 µM; O75608; actives 0.16% (n = 320,000);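 active means inhibition above the mean of all tested compounds plus 3 SD, set per campaign, cut at about 14% in these data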;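 further: inhibitors block serine hydrolase probe labeling of LYPLA1 so polarization falls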
GSTO1 counter: GSTO1 inhibition, counter-screen for RBBP9 inhibitors | P78417 | recombinant GSTO1, activity-based probe fluorescence polarization | inhibition, % at 5.96 µM | actives 1.1% (n = 300,000) | AID 1974;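 active means inhibition above the campaign mean inhibition plus 3 SD, cut at about 35% in these data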
PME-1 inh: PME-1 (human) inhibition; Q9Y570; recombinant PME-1, FP-Rh probe fluorescence polarization; inhibition, % at 5.9 µM; actives 0.53% (n = 320,000); AID 2130;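 active means inhibition above the campaign mean of all compounds plus 3 SD, cut at about 26% in these data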;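 further: competitive labeling of PME-1 active site by serine hydrolase directed probe; inhibitors block probe labeling so polarization falls and inhibition rises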
Target sequence (Q9Y570 whole entry, looked up): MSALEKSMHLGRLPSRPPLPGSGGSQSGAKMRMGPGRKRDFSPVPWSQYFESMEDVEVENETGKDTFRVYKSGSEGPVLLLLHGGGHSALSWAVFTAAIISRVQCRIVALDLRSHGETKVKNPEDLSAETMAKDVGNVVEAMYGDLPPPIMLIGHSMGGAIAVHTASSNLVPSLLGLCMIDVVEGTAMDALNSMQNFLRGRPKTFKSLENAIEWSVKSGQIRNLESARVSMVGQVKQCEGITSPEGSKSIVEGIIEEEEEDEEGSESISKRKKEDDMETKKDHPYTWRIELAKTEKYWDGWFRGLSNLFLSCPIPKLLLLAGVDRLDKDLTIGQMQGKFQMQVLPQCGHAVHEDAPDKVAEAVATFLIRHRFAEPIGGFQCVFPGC
PAD4 FP inh: blocks human protein arginine deiminase 4; actives 0.41% (n = 330,000); inhibition, % at 6.36 µM; recombinant PAD4, RCA probe fluorescence polarization;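 active means percent inhibition above a cutoff equal to the mean of all tested compounds plus 3 SD, cut at about 15% in these data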
LYPLA2 conf: counter-screen for PME1 inhibitors: confirmation of human LYPLA2 inhibitors; shares compounds with LYPLA2 counter; recombinant LYPLA2, FP-Rh probe fluorescence polarization; inhibition, % at 5.9 µM; actives 72% (n = 1,100); AID 2232;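 active means mean inhibition across replicates above the hit cutoff set in the primary screen, cut at about 26% in these data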;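 further: blocked labeling of the enzyme by serine hydrolase FP-Rh probe lowers polarization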
LYPLA2 ABPP: inhibitors of human LYPLA2 | shares compounds with LYPLA2 counter | AID 652029 | actives 30% (n = 150) | inhibition, % at 20 µM | rhLYPLA2 in mouse brain proteome, gel ABPP FP-Rh;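 active means inhibition of LYPLA2 enzyme probe labeling above about 50%, limit read from the data; inactive means inhibition below that limit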;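 further: loss of FP-Rh probe labeling of the LYPLA2 gel band measured as band density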
Of the large screens only hits and unclear results are named; the others gave an inactive call (follow-up assays come after a bar, where shown).

O=C(NC(=S)Nc1ccc(Cl)c(C(=O)O)c1)c1ccc(OCc2ccccc2)cc1	LYPLA2 counter 37 | LYPLA2 conf 33
COc1ccc(C(=O)NC(=S)NCc2cccnc2)cc1OC	none
COc1cc(NC(=O)CN2C(=O)CSc3ccc(S(=O)(=O)N4CCCC4)cc32)cc(OC)c1	LYPLA2 counter 28 | LYPLA2 conf inactive
O=[N+]([O-])c1ccc2[nH]c(O)c(N=Nc3ccc(F)cc3)c2c1	none
Oc1ccc2ccccc2c1N=Nc1ccc(F)cc1	LYPLA2 counter 29 | LYPLA2 conf inactive
Cc1cc(=O)oc2c(C)c(OCC(=O)N3CCN(C(=O)C4COc5ccccc5O4)CC3)ccc12 (centres undefined)	LYPLA2 counter 38 | LYPLA2 conf 36
COc1ccc(N2CCN(C(=O)CSc3nc4[nH]ncc4c(=O)n3-c3ccc(Br)cc3)CC2)cc1	LYPLA2 counter 47 | LYPLA2 conf 42
CC(=O)c1ccc(N2CCN(C(=O)CCCn3c(=O)[nH]c4ccccc4c3=O)CC2)cc1	LYPLA2 counter 53 | LYPLA2 conf 49
Cc1ccc(NC(=O)CNC(=O)c2ccc3c(c2)OCO3)nc1	none
COc1ccc(C(=O)NC(=S)Nc2cccc3ncccc23)cc1[N+](=O)[O-]	LYPLA2 counter 48 | LYPLA2 conf 51 | LYPLA2 ABPP inactive
Cc1cc(C(=O)N2CCCC(N3CCN(c4cccc(C(F)(F)F)c4)CC3)C2)nn1C (centres undefined)	none
CCn1cc(CN2CCC(n3nccc3NC(=O)C(OC)c3ccccc3)CC2)cn1 (centres undefined)	none
O=C(CN1C(=O)CSc2ncccc21)Nc1cccc(Cl)c1	LYPLA2 counter 62 | LYPLA2 conf 67 | LYPLA2 ABPP inactive
O=C(NC1CC(=O)N(c2ccccc2)C1)C1CC1 (centres undefined)	none
O=C(C1CCCCC1)N1CCc2[nH]c3ccc(F)cc3c2C1	none
O=C(c1ccc(F)cc1)C1CCN(CCn2c(=S)[nH]c3ccccc3c2=O)CC1	LYPLA2 counter 27 | LYPLA2 conf 28
CN(C)/C=N/NC(=O)c1ccccc1	none
O=C(Cn1cc([N+](=O)[O-])cn1)Nc1ccc(Cn2cc(Br)cn2)cc1	LYPLA2 counter 56 | LYPLA2 conf 57 | LYPLA2 ABPP inactive
CC(=O)c1ccc(N2CCN(C(=O)CCCc3nc4ccccc4s3)CC2)cc1	LYPLA2 counter 42 | LYPLA2 conf 44
O=C(c1ccc(Cn2c(=O)[nH]c3ccccc3c2=O)cc1)N1CCN(c2ccccc2)CC1	LYPLA2 counter 35 | LYPLA2 conf 28
Cc1cccc(CSc2nnc(-c3cccs3)n2Cc2ccco2)c1	none
Cc1c(CN(C)C)c2c(n1C)C(=O)c1ccc(Br)cc1-2	none
Cc1ccc([N+](=O)[O-])c(OCCN2CCCCCC2)c1	none
O=C(c1ccc(CNc2c(N3CCOCC3)c(=O)c2=O)cc1)N1CC=C(c2ccccc2)CC1	LYPLA2 counter 44 | LYPLA2 conf 41
Cc1ccc(C(=O)N2CCCC(N3CCN(c4cccc(C(F)(F)F)c4)CC3)C2)s1 (centres undefined)	LYPLA2 counter 42 | LYPLA2 conf 39
COc1ccc(C(=O)NC(=S)NCc2cccnc2)cc1[N+](=O)[O-]	LYPLA2 counter 35 | LYPLA2 conf inactive
CCCCn1c(N)c(N(CCOC)C(=O)CSc2nnc(-c3ccncc3)n2CCC)c(=O)[nH]c1=O	none
COc1ccc(C(=O)COc2ncnc3cc(Cl)ccc23)cc1	LYPLA2 counter 27 | LYPLA2 conf 31
CCOc1ccccc1CNC(=O)Cn1ccc2cc(S(=O)(=O)N3CCCC3)ccc21	none
O=C(N/N=C/c1ccncc1)c1cc2c(ccc3ccccc32)o1	none
COc1ccc2c(C)cc(Sc3nnnn3-c3ccccc3)nc2c1	none
CCCn1c(Nc2ccccc2C)nc2ccccc21	none
COc1ccc(OCC(=O)NNc2c3ccccc3nc3ccccc23)cc1	none
CCOC(=O)CSc1nnc(CSc2nc3sc4c(c3c(=O)[nH]2)CCC4)n1-c1ccccc1	LYPLA2 counter 57 | LYPLA2 conf 51
Cc1cc(C(=O)N2CCCC(N3CCN(c4cccc(C(F)(F)F)c4)CC3)C2)c(C)o1 (centres undefined)	LYPLA2 counter 31 | LYPLA2 conf 41
O=C1NC(c2ccc(Cl)cc2)=COc2ccccc21	LYPLA2 counter 36 | LYPLA2 conf 30
CCOC(=O)Cc1nc2ccccc2n(CC#N)c1=O	none
CCOc1ccccc1C(=O)NCC(=O)N1CCN(Cc2ccc3c(c2)OCO3)CC1	LYPLA2 counter 62 (no result: Fam108B counter, GSTO1 counter) | LYPLA2 conf 57 | LYPLA2 ABPP inactive
Cc1cc(=O)oc2c(C)c(OCC(=O)N3CCN(c4cccc(Cl)c4)CC3)ccc12	LYPLA2 counter 30 | LYPLA2 conf 34
O=C(O)CN1C(=O)/C(=C\c2cc(Br)ccc2OCc2ccc(F)cc2)SC1=S	LYPLA2 counter 41 | LYPLA2 conf 44
O=C(Nc1ccc(Br)cc1)c1cccc(N2C(=O)C3CCCCC3C2=O)c1 (centres undefined)	none
COc1ccc(COC(=O)c2ccc(S(=O)(=O)N3CCCCC3)cc2)cc1OC	none (no result: Fam108B counter, GSTO1 counter)
CC(C)CN1C=C2C(=O)C(C)(OC(=O)C3CCCC3)C(=O)C=C2C=C1c1ccsc1 (centres undefined)	none
Cc1cc(OCC(=O)Nc2nnc(C3CC3)s2)ccc1[N+](=O)[O-]	none
Cc1ccc(S(=O)(=O)Cc2cc(F)c([N+](=O)[O-])cc2[N+](=O)[O-])cc1	none
O=[N+]([O-])c1ccc2[nH]c(O)c(N=NC3CCS(=O)(=O)C3)c2c1 (centres undefined)	none
COc1ccc(N2CCN(C(=O)Cc3ccc(-n4c(=O)[nH]c5ccccc5c4=O)cc3)CC2)cc1	LYPLA2 counter 57 | LYPLA2 conf 51 | LYPLA2 ABPP inactive
O=C(CN1C(=O)COc2ccc(S(=O)(=O)N3CCCC3)cc21)Nc1cccc(F)c1	LYPLA2 counter 41 | LYPLA2 conf 47
COc1cccc(-c2cc(C(=O)N3CCN(Cc4ccc5c(c4)OCO5)CC3)on2)c1	LYPLA2 counter 30 | LYPLA2 conf 29
O=C(OCC(=O)N1CCCC1=O)C1CCN(S(=O)(=O)c2ccc(Cl)c(C(F)(F)F)c2)CC1	none (no result: Fam108B counter, GSTO1 counter)
CCN(CC)c1ccc(C=Nc2ccc(C)cc2)c(O)c1	none
CCCCCCC(=O)N=Nc1c(O)[nH]c2ccc([N+](=O)[O-])cc12	none

Bioassay records from PubChem BioAssay.
